{"source": "PubChem BioAssay AID588501", "about": "(NMMLSC, 2011)", "note": "The campaign covered roughly 360,000 compounds. About 420 (0.12%) were called active. Rule as the data show it: active = inhibition above about 30%; inconclusive = no clear call, values can overlap the other calls; inactive = below that. The entries come from a sample that favours actives as a whole."}
{"molecular_target": "Lethal factor (Bacillus anthracis) (UniProt P15917)", "sequence (P15917 whole entry, looked up)": "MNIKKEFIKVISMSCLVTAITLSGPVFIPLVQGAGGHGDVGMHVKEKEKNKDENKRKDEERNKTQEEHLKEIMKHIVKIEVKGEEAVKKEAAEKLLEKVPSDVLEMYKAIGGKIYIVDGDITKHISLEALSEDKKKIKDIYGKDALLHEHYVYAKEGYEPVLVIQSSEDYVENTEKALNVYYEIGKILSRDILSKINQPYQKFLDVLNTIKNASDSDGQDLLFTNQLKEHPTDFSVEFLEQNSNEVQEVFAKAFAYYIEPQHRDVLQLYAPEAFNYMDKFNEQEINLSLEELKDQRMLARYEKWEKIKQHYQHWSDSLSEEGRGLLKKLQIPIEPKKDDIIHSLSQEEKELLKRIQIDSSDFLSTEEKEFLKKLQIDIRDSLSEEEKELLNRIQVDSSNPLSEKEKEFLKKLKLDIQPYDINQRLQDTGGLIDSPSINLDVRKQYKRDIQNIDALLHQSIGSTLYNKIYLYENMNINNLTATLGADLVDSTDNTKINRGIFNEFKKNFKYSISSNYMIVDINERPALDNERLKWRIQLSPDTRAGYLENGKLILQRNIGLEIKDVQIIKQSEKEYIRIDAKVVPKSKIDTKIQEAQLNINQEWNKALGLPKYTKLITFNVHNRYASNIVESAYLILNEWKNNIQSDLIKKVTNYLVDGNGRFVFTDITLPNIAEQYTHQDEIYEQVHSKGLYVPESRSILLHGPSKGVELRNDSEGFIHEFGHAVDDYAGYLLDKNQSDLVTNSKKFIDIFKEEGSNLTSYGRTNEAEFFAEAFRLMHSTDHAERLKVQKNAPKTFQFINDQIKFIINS", "test": "anthrax lethal factor cleavage blockers – biochemical, multiplex microsphere, MLPCN library, primary screen (AID 588501); also: plate controls were buffer without enzyme for full effect and enzyme alone for no effect", "conditions": "multiplex microsphere protease cleavage assay, LF; at 10 µM; stronger effect = higher value"}
{"smiles": "Cc1ccc(-n2ncc3c2CC(C)(C)CC3NC(=O)CCc2cnn(C)c2)cc1", "note": "(stereo not given)", "inhibition": "3% (inactive)"}
{"smiles": "O=C(Nc1nnc(C2CC2)s1)C1=NN(C2CCS(=O)(=O)C2)C(=O)CC1", "note": "(stereo not given)", "inhibition": "1.6% (inactive)"}
{"smiles": "COc1ccc(C2c3[nH]c4ccccc4c3CCN2CCCn2cccn2)cc1C", "note": "(stereo not given)", "inhibition": "1.2% (inactive)"}
{"smiles": "COc1ccc(CC(=O)NC(C)c2ccc(Cl)c(Cl)c2)cc1S(=O)(=O)N1CCOCC1", "note": "(stereo not given)", "inhibition": "1.2% (inactive)"}
{"smiles": "COc1ccc([C@H]2CC(=O)C[C@@H](CCn3cc(CC4CCCC4)nn3)O2)cc1", "inhibition": "-2.3% (inactive)"}
{"smiles": "Cn1c(SCC(=O)c2ccccc2)ncc(C(=O)Nc2ccc(F)cc2)c1=O", "inhibition": "-1.5% (inactive)"}
{"smiles": "CC(C)(C)OC(=O)NC(Cc1ccccc1)C(=O)NC(CSC1CCCCO1)C(=O)NN", "note": "(stereo not given)", "inhibition": "39.5% (active)"}
{"smiles": "CC(=O)Nc1ccc(S(=O)(=O)NCC(=O)OCC(=O)c2ccc[nH]2)cc1", "inhibition": "4.9% (inactive)"}
{"smiles": "COC(=O)C[n+]1cccc2ccccc21", "inhibition": "29.8% (active)"}
{"smiles": "CCCCN1CC(COc2ccccc2)Oc2cccc(F)c2S1(=O)=O", "note": "(stereo not given)", "inhibition": "-2.2% (inactive)"}
{"smiles": "O=C(O)c1ccc(S(=O)(=O)N2CCC(Cc3ccccc3)CC2)cc1", "inhibition": "-1.5% (inactive)"}
{"smiles": "CCOc1ccccc1-c1nc(CN2CCC(C(=O)N3CCOCC3)CC2)c(C)o1", "inhibition": "0.2% (inactive)"}
{"smiles": "C=CCN(Cc1nc(-c2cc(OC)c3c(c2)OCO3)oc1C)C1CCS(=O)(=O)C1", "note": "(stereo not given)", "inhibition": "-1.3% (inactive)"}
{"smiles": "CC(=O)c1ccc(N2C(=NC(=O)C(C)C)SC3CS(=O)(=O)CC32)cc1", "note": "(stereo not given)", "inhibition": "-2.5% (inactive)"}
{"smiles": "CCCCC(=O)Nc1ccc2c(c1)C(=O)NC2=O", "inhibition": "-3.5% (inactive)"}
{"smiles": "COc1cc(NS(=O)(=O)c2ccc(NC(=O)CN3C(=O)c4ccccc4C3=O)cc2)ncn1", "inhibition": "-2.5% (inactive)"}
{"smiles": "Cc1nccn1-c1ccc(NC(=O)[C@H]2O[C@@H](n3cnc4c(N)ncnc43)[C@H](O)[C@@H]2O)cc1", "inhibition": "0.8% (inactive)"}
{"smiles": "COC(=O)C1(C(=O)OC)C/C=C\\CN(S(=O)(=O)c2ccccc2[N+](=O)[O-])CCC1", "inhibition": "-1.4% (inactive)"}
{"smiles": "CCn1c(SCC(=O)Nc2ccc(C)cc2)nc2nc3c(cc2c1=O)CCCC3", "inhibition": "-5.9% (inactive)"}
{"smiles": "COc1ccccc1N1CCN(CC(=O)NC(=O)NCc2ccco2)CC1", "inhibition": "2.9% (inactive)"}
{"smiles": "COCCn1c(N)c(NCc2ccccc2)c(=O)[nH]c1=O", "inhibition": "-3.2% (inactive)"}
{"smiles": "OCC[C@H]1C[C@@H](O)[C@H](O)[C@@]2(OCCc3ccccc32)O1", "inhibition": "3.4% (inactive)"}
{"smiles": "Cc1cc(C)cc(OCc2nnc(SCC(=O)OC3CCCCC3)o2)c1", "inhibition": "-14.4% (inactive)"}
{"smiles": "CCCn1nnnc1NC(=O)COc1ccc(Cl)cc1C", "inhibition": "-6.9% (inactive)"}
{"smiles": "CCCCC(CC)CNC(=O)C(=O)C1C(=O)Nc2ccccc21", "note": "(stereo not given)", "inhibition": "-2.2% (inactive)"}
{"smiles": "COc1cc(-c2nnc(Cn3cc(C(F)(F)F)ccc3=O)o2)cc(OC)c1OC", "inhibition": "11.3% (inactive)"}
{"smiles": "COc1ccc(N(CCC#N)S(=O)(=O)c2ccc(Cl)cc2)cc1", "inhibition": "-0.4% (inactive)"}
{"smiles": "Cc1onc(-c2ccccc2Cl)c1C(=O)N(Cc1ccc(N(C)C)cc1)C(C)C", "inhibition": "8.3% (inactive)"}
{"smiles": "CCOC(=O)C1CCCN(C(=O)c2ccc(N(C)C)cc2)CC1", "note": "(stereo not given)", "inhibition": "-1.5% (inactive)"}
{"smiles": "Nc1ncnc2c1cnn2C1CC(O)C(CO)O1", "note": "(stereo not given)", "inhibition": "-1.1% (inactive)"}
{"smiles": "O=C(CN1CCOCC1)Nc1c(Cl)cc(Cl)cc1Cl", "inhibition": "3.3% (inactive)"}
{"smiles": "CC1CCN(CC(=O)Nc2nccs2)CC1", "inhibition": "-13.6% (inactive)"}
{"smiles": "CC(=O)Nc1ccc(Oc2ccc3c(c2)C(=O)NC3=O)cc1", "inhibition": "30.3% (active)"}
{"smiles": "O=S(=O)(c1cccc(S(=O)(=O)N2CCC(n3nnc4ccccc43)CC2)c1)N1CCCCC1", "inhibition": "4.7% (inactive)"}
{"smiles": "COC(=O)CSc1ncnc2c1cnn2-c1ccc(C)cc1C", "inhibition": "-4.4% (inactive)"}
{"smiles": "COc1cc(-c2nc(S(=O)(=O)c3ccc(Cl)cc3)c(N(C)C)o2)cc(OC)c1OC", "inhibition": "0% (inactive)"}
{"smiles": "Cc1cccc(C)c1NC(=O)CNC(=O)c1ccc(N2CCOCC2)c([N+](=O)[O-])c1", "inhibition": "-3% (inactive)"}
{"smiles": "O=C(CN1CCCCCC1)Nc1c(Cl)cc(Cl)cc1Cl", "inhibition": "37.6% (active)"}
{"smiles": "CC(O)CN(Cc1ccc(Cl)cc1)CC(C)O", "note": "(stereo not given)", "inhibition": "0.1% (inactive)"}
{"smiles": "CC(C)OCCCNC(=O)c1ccc(C2SCC(=O)N2Cc2ccco2)cc1", "note": "(stereo not given)", "inhibition": "0.6% (inactive)"}
{"smiles": "CC(C)C[C@@H]1Cc2[nH][nH]c(=O)c2[C@H](CCc2ccccc2)O1", "inhibition": "-14.1% (inactive)"}
{"smiles": "Cc1cccc(N2CCN(C(C)C(=O)N3CCc4ccccc43)CC2)c1C", "note": "(stereo not given)", "inhibition": "-6.6% (inactive)"}
{"smiles": "Cc1ccc(OCC(=O)N2CCN(C(=O)c3cccnc3)CC2)cc1", "inhibition": "-7.8% (inactive)"}
{"smiles": "COC(=O)c1ccc(CSc2nc3cc(Cl)ccc3o2)cc1", "inhibition": "-2.5% (inactive)"}
{"smiles": "O=C(N/C(=C\\c1ccc([N+](=O)[O-])cc1)C(=O)N1CCCCC1)c1ccco1", "inhibition": "14.4% (inactive)"}
{"smiles": "O=C(NNC1=NCCC1)c1cccc(S(=O)(=O)N2CCCCC2)c1", "inhibition": "-3.2% (inactive)"}
{"smiles": "O=C(NN1C(=O)C2CCCCC2C1=O)c1ccco1", "note": "(stereo not given)", "inhibition": "15.5% (inactive)"}
{"smiles": "O=C(CNC(=O)c1ccccc1F)c1ccc(Br)cc1", "inhibition": "0.4% (inactive)"}
{"smiles": "COc1c(C(=O)N2CCCC2)ccc2ccccc12", "inhibition": "2.3% (inactive)"}
{"smiles": "COc1ccc(-n2c(O)c(C=NCC(c3ccco3)N3CCCC3)c3ccccc3c2=O)cc1OC", "note": "(stereo not given)", "inhibition": "0% (inactive)"}
{"smiles": "CCN(C(=O)COC(=O)c1ccccc1O)c1cccc2ccccc12", "inhibition": "-1.8% (inactive)"}
{"smiles": "Cc1ccc(NS(=O)(=O)c2ccc(-c3coc(C)n3)cc2)c(C)c1", "inhibition": "-2% (inactive)"}
{"smiles": "Cc1cccc(N2CCN(C(=O)CCS(=O)(=O)c3ccc4c(c3)NC(=O)C(C)S4)CC2)c1C", "note": "(stereo not given)", "inhibition": "-3% (inactive)"}
{"smiles": "O=C(O)C1CCCN(CCC=C(c2ccccc2)c2ccccc2)C1", "note": "(stereo not given)", "inhibition": "-6.7% (inactive)"}
{"smiles": "Nc1cccc(-c2cncc(N3CCN(Cc4ccccn4)CC3)n2)c1", "inhibition": "-2.8% (inactive)"}
{"smiles": "COc1cc(Cl)ccc1OCc1cc(C(=O)N2CC[C@@H]3CCCC[C@H]3C2)no1", "inhibition": "0.9% (inactive)"}
{"smiles": "COc1cc(/C=C2\\SC(=O)NC2=O)ccc1OCc1ccc(Cl)nc1", "inhibition": "0.2% (inactive)"}
{"smiles": "O=C(COc1ccc2c(C(F)(F)F)cc(=O)oc2c1)Nc1ccc2c(c1)OCCO2", "inhibition": "-1.9% (inactive)"}
{"smiles": "COc1ccccc1N(CC(=O)Nc1c(C)n(C)n(-c2ccccc2)c1=O)S(=O)(=O)c1ccccc1", "inhibition": "-3.9% (inactive)"}
{"smiles": "Cc1cc(C)c2nc(SCC(=O)N(C)C3CCS(=O)(=O)C3)cc(C)c2c1", "note": "(stereo not given)", "inhibition": "0.4% (inactive)"}
{"smiles": "COCC(C)NCc1cc(Br)ccc1OC", "note": "(stereo not given)", "inhibition": "-4.9% (inactive)"}
{"smiles": "COCCNc1ncnc2c1nc1n2CCCC1", "inhibition": "0.3% (inactive)"}
{"smiles": "CCOC(=O)C1CCN(Cc2coc3ccc(Cl)cc3c2=O)CC1", "inhibition": "0.9% (inactive)"}
{"smiles": "CCCCN(C(=O)c1ccc(S(=O)(=O)N2CCOCC2)cc1)C1CCS(=O)(=O)C1", "note": "(stereo not given)", "inhibition": "0.4% (inactive)"}
{"smiles": "CN(Cc1cn(Cc2ccc(C(F)(F)F)cc2)nn1)C1CN(Cc2cn(Cc3ccc(C(F)(F)F)cc3)nn2)S(=O)(=O)C1", "note": "(stereo not given)", "inhibition": "-0.1% (inactive)"}
{"smiles": "COc1ccc(CN2CC(C(=O)NCCN3CCN(c4ccccc4F)CC3)CC2=O)cc1", "note": "(stereo not given)", "inhibition": "-1.5% (inactive)"}
{"smiles": "CCCC(NC(=O)c1ccccc1)c1nc2ccccc2n1Cc1ccc(C(=O)OC)o1", "note": "(stereo not given)", "inhibition": "-3.6% (inactive)"}
{"smiles": "COc1ccc(N(CC(=O)NCCSCc2cccc(Cl)c2)S(C)(=O)=O)cc1", "inhibition": "34.3% (active)"}
{"smiles": "CCOc1ccc(CCNC(=O)C2=C(C)C(=O)OC23CCC(C)CC3)cc1OCC", "note": "(stereo not given)", "inhibition": "1.1% (inactive)"}
{"smiles": "CCc1ccccc1NC(=S)Nc1cc(OC)c(NC(=O)C(C)C)cc1OC", "inhibition": "5.6% (inactive)"}
{"smiles": "Cc1onc(-c2ccccc2Cl)c1C(=O)NCCn1ccc2ccccc21", "inhibition": "53.9% (active)"}
{"smiles": "O=C1N[C@@H](Cc2ccccc2)C(=O)N2[C@H]1C[C@]1(Br)c3ccccc3N(S(=O)(=O)c3ccccc3)[C@H]21", "inhibition": "-0.3% (inactive)"}
{"smiles": "Cc1cc(NCc2cccnc2)no1", "inhibition": "4.1% (inactive)"}
{"smiles": "COc1cc2c(cc1OC)C(/C=C/c1ccco1)=NCC2", "inhibition": "-4.6% (inactive)"}
{"smiles": "O=C(Nc1cccc(F)c1)c1coc(=O)c(Br)c1", "inhibition": "0.1% (inactive)"}
{"smiles": "Cc1noc(C)c1CSc1nnc2ccc3ccccc3n12", "inhibition": "-0.1% (inactive)"}
{"smiles": "CCc1nn(CCCC(=O)Nc2ccc(C)c(C)c2)c(=O)c2cc3occc3n12", "inhibition": "-0.7% (inactive)"}
{"smiles": "Cn1cc(CCC(=O)N2CCCC(C(=O)c3ccc(C(C)(C)C)cc3)C2)cn1", "note": "(stereo not given)", "inhibition": "-0.9% (inactive)"}
{"smiles": "COc1ccc(C(=O)Nc2nc(-c3ccc(OC)cc3)c(-c3ccc([N+](=O)[O-])cc3)s2)cc1", "inhibition": "30.1% (active)"}
{"smiles": "COC(c1ccccc1)c1nnc(CCC(=O)N2CCN(CCOc3ccccc3)CC2)o1", "note": "(stereo not given)", "inhibition": "0.2% (inactive)"}
{"smiles": "O=C(NCC(c1ccco1)N1CCc2ccccc21)c1cccc(F)c1", "note": "(stereo not given)", "inhibition": "-3.6% (inactive)"}
{"smiles": "CC(=O)OCCN(CCCn1c(-c2ccncc2)nc2ccccc21)c1nc(-c2ccc(C)cc2)cs1", "inhibition": "41.1% (active)"}
{"smiles": "N#CC(Cc1cc2ccccc2n1S(=O)(=O)c1ccccc1)OCc1ccccc1", "note": "(stereo not given)", "inhibition": "-10.4% (inactive)"}
{"smiles": "COc1ccccc1C1CCN(C(=S)Nc2ccc(Br)cc2)CC1", "inhibition": "49.5% (active)"}
{"smiles": "COC(=O)CNS(=O)(=O)c1ccc(Cc2ccc(S(=O)(=O)NCC(=O)OC)cc2)cc1", "inhibition": "-2.1% (inactive)"}
{"smiles": "O=C(NNC(=O)c1ccccc1[N+](=O)[O-])Nc1ccccc1C(F)(F)F", "inhibition": "-1.8% (inactive)"}
{"smiles": "Brc1ccc2ncnc(NCc3cccnc3)c2c1", "inhibition": "42.4% (active)"}
{"smiles": "COCc1cc(=O)[nH]c(-c2ccc(C(F)(F)F)cc2)n1", "inhibition": "13.9% (inactive)"}
{"smiles": "COc1cc2c(cc1OC)C(C)N(S(=O)(=O)c1cnc(Cl)c(Cl)c1)CC2", "note": "(stereo not given)", "inhibition": "3.2% (inactive)"}
{"smiles": "COc1ccccc1CNC(=O)c1cc(-c2cc(F)ccc2OC)n[nH]1", "inhibition": "-4.6% (inactive)"}
